MCF10A rereplic – induces DNA re-replication in MCF 10a normal breast cells | MCF 10A DNA re-replication, Hoechst nuclear intensity, 48 h | Potency, µM (series often up to 46.1 µM), inactives show at the top dose activity, positive = re-replication, most hits filed as activators | 350,000 tested, 2.9% active; note: % of control where 0% means no effect; nearly all actives have a fitted effect of over 50% in size
SW480 rereplic – inducers of DNA re-replication in SW480 colon cancer cells. Potency, µM (series often up to 46.1 µM), for inactives: at the highest dose re-replication activation, hits mostly activators. 340,000 tested, 1.8% active. SW480 DNA re-replication, Hoechst DNA content imaging, 48 h; note: % of control where 0% means no effect; nearly all actives have a fitted effect of over 55% in size
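Quantitative HTS format with DMSO vehicle controls; 48 hr drug incubation at 37 C, then 40 min Hoechst staining and scanning imager measurement at 405 nm excitation.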
KB-3-1 tox – KB-3-1 parental cell cytotoxicity; KB-3-1 viability, CellTiter-Glo ATP luminescence, 72 h; 400,000 tested, 1.4% active; AID 1347075; Potency, µM (top dose mostly 46.1 µM), actives largely listed as cytotoxic; note: % is set by controls: 0 for no effect and ±100 for the full control effect; nearly all actives have a fitted effect of over 60% in size
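Multi-concentration cytotoxicity screen in KB-3-1 cells grown in DMEM lacking phenol red with 10% FBS. After 72 h at 37 °C with compound, ATP-dependent luminescence was recorded.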
KB-V1 MDR tox – kills drug-selected multidrug resistant KB-V1 cells; KB-V1 MDR cells viability, CellTiter-Glo, 72 h; Potency, µM (highest dose often 46.1 µM), actives largely listed as cytotoxic; 400,000 tested, 3.4% active; note: % is set by controls: 0 for no effect and ±100 for the full control effect; nearly all actives have a fitted effect of over 60% in size
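Cytotoxicity toward P-gp-expressing KB-V1 cells was determined as loss of CellTiter-Glo luminescence after 72 h at 37 degrees C. Compounds were tested in quantitative HTS format across a concentration range, with curves fitted to normalized data.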
VP16 counter – counter-screen for ROR gamma inhibitors: Gal4-VP16 reporter. Drosophila S2 Gal4-VP16 UAS-luciferase, luminescence, 20 h. Potency, µM (series often up to 53.6 µM), for inactives: at the highest dose activity, negative = inhibition, usual class: inhibitors. 310,000 tested, 3.5% active. AID 2546;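 note: Gal4-VP16 expression switched on by copper sulfate through the metallothionein promoter; % is set by controls: 0 for no effect and ±100 for the full control effect; nearly all actives have a fitted effect of over 50% in size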
RORg inh – ROR gamma (mouse) transcription inhibition. Potency, µM (highest dose often 53.6 µM), for inactives: at the top dose activity change, negative = inhibition, hits mostly inhibitors. P51450. Drosophila S2 Gal4-RORgamma UAS-luciferase reporter, 20 h. 310,000 tested, 5.4% active. AID 2551; note: % is set by controls: 0 for no effect and ±100 for the full control effect; nearly all actives have a fitted effect of over 60% in size
Target sequence (P51450 whole entry, looked up, the tested form may be a part): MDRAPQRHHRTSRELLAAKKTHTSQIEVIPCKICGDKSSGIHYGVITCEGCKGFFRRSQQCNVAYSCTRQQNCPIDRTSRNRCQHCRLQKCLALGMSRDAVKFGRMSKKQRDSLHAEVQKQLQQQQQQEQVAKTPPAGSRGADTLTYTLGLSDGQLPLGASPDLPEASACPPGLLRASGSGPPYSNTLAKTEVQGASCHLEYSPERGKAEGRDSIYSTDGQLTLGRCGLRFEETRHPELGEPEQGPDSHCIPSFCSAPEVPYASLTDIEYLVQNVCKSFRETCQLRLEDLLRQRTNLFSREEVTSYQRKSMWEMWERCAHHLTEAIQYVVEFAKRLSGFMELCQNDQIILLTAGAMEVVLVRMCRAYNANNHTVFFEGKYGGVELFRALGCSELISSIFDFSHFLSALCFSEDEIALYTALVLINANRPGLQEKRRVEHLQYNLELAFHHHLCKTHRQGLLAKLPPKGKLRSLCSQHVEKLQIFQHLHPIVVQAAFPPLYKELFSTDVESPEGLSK
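Compounds are pin-transferred onto Drosophila Schneider cells expressing a copper-inducible Gal4–ROR gamma transactivation domain fusion. After 1 hr, copper sulfate is added to 700 uM final; luciferase is read 20 hr later.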
An asterisk follows results filed as active; i = inactive; ? = inconclusive; . = not tested or not shown; ! = not confirmed by another sample; [ ] = another dose, or the depositor's remark. A selection: hits, their analogues and other compounds. The true share with any hit is near 10%. Calls come from the whole dose curve; as a rule, active = well fitted curve in the direction sought with a large enough effect; inconclusive = small, poorly fitted or top-dose-only effect, or another doubt; inactive = no such curve, though single readings can be large; an effect the other way counts as inactive or inconclusive. Potency is the fitted concentration of half-maximal effect.

SMILES	MCF10A rereplic	SW480 rereplic	KB-3-1 tox	KB-V1 MDR tox	VP16 counter	RORg inh
COc1ccc(CCNC(=O)CSCc2ccc([N+](=O)[O-])cc2)cc1OC	-5%	-271%	i	i	-1%	14%
CCc1ccc2[nH]c(=O)c(CN(Cc3nnnn3C3CCCC3)C3CCCCC3)cc2c1	0%	-2%	i	i	4%	18%
CCCCCC1C(=O)CCC1CC(=O)O (centres undefined)	.	.	.	.	13%	-23%
COc1ccc(C(CC(=O)c2ccc(O)cc2)S(=O)(=O)c2ccc(C)cc2)cc1 (centres undefined)	7%	-4%	i	?	10µM*	1.8µM*
C=C(CCC(=O)c1ccccc1)C(=O)c1ccccc1	9.2µM*	?	?	?	11µM*	13µM*
N#Cc1c(N2CCN(C(=O)c3ccco3)CC2)nc(-c2ccccc2)c2c1CCCC2	7%	8%	i	21µM*	?	?
S=C(NCCc1ccccc1)NN=C1CCCCCC1	-2%	15%	i	i	1%	-15%
CCC(C)c1ccccc1N1CC(C(=O)Nc2cc(S(=O)(=O)N3CCOCC3)ccc2OC)CC1=O (centres undefined)	9%	16µM*	i	i	.	.
O=S(=O)(NCC(Nc1ccc(Cl)cc1)c1ccccc1)c1ccccc1 (centres undefined)	4.6µM*	?	?	18µM*!	?	114%
COc1ccc(OC)c2[nH]c(C(=O)N/N=C/c3ccccc3O)cc12	?	?	?	i	5µM*	4µM*
Cc1cc(C)cc(NC(=S)N2CCC(c3nc4ccccc4s3)CC2)c1	-5%	-5%	i	i	11µM*	4.5µM*
Clc1cccc(-c2csc(-c3nc(-c4ccc(Br)s4)cs3)n2)c1	.	.	i	i	.	.
CN(c1nnc(NC(=O)Nc2ccc(Br)cc2)s1)C1CCCCC1	.	.	i	i	.	.
Cc1ccc(C)c(NC(=O)CSc2nnc3n2CCCCC3)c1	0%	4%	i	i	2%	32%
CCc1ccc2[nH]c(=O)c(CN(CCN(C)C)C(=S)NCc3ccco3)cc2c1	-5%	-4%	i	i	-5%	2%
Nc1c(-c2ccccn2)cnn1-c1nc(-c2ccc(F)cc2)cs1	?	7%	i	i	-14%	5µM*
O=S1(=O)C2CC3C=CC2(O3)C(O)C(Cc2ccccc2)N1Cc1cccc(F)c1 (centres undefined)	.	.	.	.	-6%	12%
Cc1nc(-c2ccccc2)nc2[nH]c(=O)n(-c3ccccc3)c(=O)c12	-4%	-16%	?	21µM*	-27%	?
Cc1ccc(NC(=S)NCCc2ccccc2)c(C)c1	17%	?	i	?	3.5µM*	2µM*
Cc1csc(NC(=O)CSc2nc3[nH]c(=O)cc(O)c3s2)n1	9.2µM*	?	4.1µM*	21µM*	.	.
CCOC(=O)c1ccc(NC(=O)C2CCCN(c3ccc(Sc4ccc(C)cc4)nn3)C2)cc1 (centres undefined)	.	.	i	i	.	.
C(=C\c1nc(-c2cccnc2)no1)/c1ccccc1	8%	-5%	i	i	?	4.5µM*
O=Cc1ccccc1OCCCOc1cccc2cccnc12	18µM*	96%	i	i	-29%	2%
O=C(Nc1ccc(F)cc1)c1ccc(CN2CCc3ccccc3C2)cc1	1%	-5%	?	5.8µM*	-7%	-10%
CCCCn1c(SCc2nnc(-c3ccccc3)o2)nc2c1c(=O)n(C)c(=O)n2C	4%	-5%	i	2.6µM*	4%	17%[10 µM]
SMILES	MCF10A rereplic	SW480 rereplic	KB-3-1 tox	KB-V1 MDR tox	VP16 counter	RORg inh
CC(CCc1ccccc1)NC(=S)NC1CCCCC1 (centres undefined)	6%	-2%	i	i	16µM*	2.5µM*
Cc1ccc(/C=C/C(=O)Nc2sc3c(c2C#N)CCCC3)o1	?	1.2µM*	i	i	-26%	19%
Cc1ccc(S(=O)(=O)NC(=S)NC2CCCCC2)cc1	0%	2%	i	i	14µM*	3.2µM*
COc1ccc(-n2c(C)cc(C(=O)CCl)c2C)cc1	6.5µM*	2.6µM*	6.5µM*	?	?	13µM*
Cc1cccc(C)c1-n1c(C)cc(/C=N/NC(=O)c2ccncc2)c1C	19%	2%	i	i	2.2µM*	1.3µM*
COc1ccc2c(=O)c(-c3ccccc3)coc2c1	0%	-5%	i	i	0%	?
CCN(CC)C(=O)c1sc(NC(=O)c2ccc(OC)c([N+](=O)[O-])c2)c(C#N)c1C	.	.	.	.	-13%	-28%
CCOc1ccc(C(=O)NCC(=O)NCCSc2ccc(Br)cc2)cc1OCC	2%	-6%	i	3.7µM*	.	.
CSc1ccc(CCNC(=O)c2sc3ncccc3c2-n2cccc2)cc1	.	.	i	i	.	.
Cc1ccc(-n2ncc(C(=O)NCCc3c[nH]c4ccccc34)c2C2CCN(C(=O)OC(C)(C)C)CC2)cc1C	.	.	i	?	.	.
Cc1cc(N/N=C/c2ccc(F)cc2)nc(-n2nc(C)cc2C)n1	?	?	?	i	0.32µM*	0.079µM*
COC(CN(C(=O)CCl)C(C(=O)NC1CCCCC1)c1ccc(C)cc1)OC (centres undefined)	-6%	5.8µM*	?	?	6%	-28%
COC(=O)[C@]12CCCCC=C1N(Cc1ccc3c(c1)OCO3)C(=O)[C@H](CC(=O)N1CCSCC1)C2	.	.	i	?	.	.
C[C@@H]1CN2[C@H](c3ccc(Br)cc3)[C@H](C)CC[C@H]2C(=O)O1	.	.	.	.	2%[10 µM]	-2%[10 µM]
CCc1c(C)sc2c1CCN(Cc1ccccc1F)C2c1ccccc1 (centres undefined)	.	.	18µM*	?	.	.
CCc1ccc(NC(=O)c2cnn3ccccc23)cc1	-7%	7%	i	i	?	13µM*
OC[C@@H]1[C@@H](c2ccc(Cl)cc2)C(c2ccccc2)=NN1c1ccccc1	2.1µM*	23µM*	i	i	-14%	?
COC(=O)c1scc(-c2ccc(C)cc2)c1S(=O)(=O)N1CCN(c2cccc(Cl)c2)CC1	.	.	i	i	.	.
C[C@H]1CC[C@H]2C(=O)N3[C@H](c4ccc(Br)cc4)[C@@H](C)CC[C@H]3C(=O)N2[C@@H]1c1ccc(Br)cc1	.	.	.	.	-10%[10 µM]	3%[10 µM]
CCc1ccccc1Oc1nc(NCCOC)nc2cc(-c3ccccc3)sc12	.	.	i	i	.	.
Cc1ccc(C(=O)Nc2ccccc2C(=O)Nc2ccccn2)cc1Cl	?	21%	?	?	16µM*	?
N=C(N)c1ccc(-c2ccc(-c3ccc(C(=N)N)cc3)o2)cc1	.	.	i	?	.	.

Screening results from PubChem.
